# Experimental data: PubChem BioAssay (EPA / NIEHS)
# Records with an inconclusive call do not appear. The source made the active and inactive calls. Rule for the calls, unless noted: active = hit-call score of the fitted dose curve at least 0.9, where 1 is the maximum; inconclusive = response in the unintended direction; inactive = score below 0.9.
# Assays:
# [1] = molecular target: human Peroxisome Proliferator-activated Receptor delta (PPARd), PPARD (gene 5467) (UniProt Q03181); experiment: ATG_PPARd_TRANS: Attagene TRANS-FACTORIAL HepG2 Assay for human Peroxisome Proliferator-activated Receptor delta (PPARd) (AID 2283002)
# human Peroxisome Proliferator-activated Receptor delta (PPARd), PPARD (gene 5467), sequence (Q03181 whole entry, looked up, the tested form may be a part): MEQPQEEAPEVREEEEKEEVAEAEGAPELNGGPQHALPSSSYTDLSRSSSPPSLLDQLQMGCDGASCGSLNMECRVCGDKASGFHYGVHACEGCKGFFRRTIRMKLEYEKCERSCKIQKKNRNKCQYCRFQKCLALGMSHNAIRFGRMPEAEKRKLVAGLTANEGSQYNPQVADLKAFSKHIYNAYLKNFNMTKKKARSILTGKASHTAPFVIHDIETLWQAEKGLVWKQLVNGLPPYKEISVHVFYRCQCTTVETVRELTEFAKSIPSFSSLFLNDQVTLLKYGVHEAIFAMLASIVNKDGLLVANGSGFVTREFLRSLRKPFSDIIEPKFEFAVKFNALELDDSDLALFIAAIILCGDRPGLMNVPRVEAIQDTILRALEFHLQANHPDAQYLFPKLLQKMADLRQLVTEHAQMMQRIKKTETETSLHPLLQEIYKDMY
# In short: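 Read-out is induced reporter mRNA, quantified by RT-PCR with fluorescent labelling and capillary electrophoresis after 24 h dosing. Cells are HepG2 transiently carrying multiple GAL4-UAS reporter units driven by exogenous NR-GAL4 chimeras; DMSO serves as baseline.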
# [2] = molecular target: Peroxisome proliferator-activated receptor gamma (Homo sapiens) (UniProt P37231); experiment: ATG_PPARg_TRANS: Attagene TRANS-FACTORIAL HepG2 Assay for human Peroxisome Proliferator-activated Receptor-gamma (PPARg) (AID 2283007)
# Peroxisome proliferator-activated receptor gamma (Homo sapiens), sequence (P37231 whole entry, looked up): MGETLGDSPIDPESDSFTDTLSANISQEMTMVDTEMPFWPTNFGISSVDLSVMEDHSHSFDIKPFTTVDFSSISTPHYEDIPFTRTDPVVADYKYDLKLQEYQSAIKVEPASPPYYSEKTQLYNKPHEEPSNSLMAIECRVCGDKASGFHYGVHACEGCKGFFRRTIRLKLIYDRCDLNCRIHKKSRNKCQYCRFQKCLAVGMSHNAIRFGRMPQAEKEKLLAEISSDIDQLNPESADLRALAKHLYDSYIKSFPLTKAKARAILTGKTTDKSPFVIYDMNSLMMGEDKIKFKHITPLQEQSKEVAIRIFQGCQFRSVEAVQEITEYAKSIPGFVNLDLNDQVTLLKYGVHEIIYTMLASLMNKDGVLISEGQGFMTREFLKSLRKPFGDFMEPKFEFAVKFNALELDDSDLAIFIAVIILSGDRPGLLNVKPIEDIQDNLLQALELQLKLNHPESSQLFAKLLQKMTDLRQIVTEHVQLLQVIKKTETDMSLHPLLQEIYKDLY
# In short: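 Human hepatoma HepG2, transient MRTU transfection, 24 h treatment. mRNA reporter signal by RT-PCR plus capillary electrophoresis, fluorescence detection; fitted for increase over DMSO negative control.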
# [3] = molecular target: human RAR-related Orphan Receptor gamma (RORg), RORC (gene 6097) (UniProt P51449); experiment: ATG_RORg_TRANS: Attagene TRANS-FACTORIAL HepG2 Assay for human RAR-related Orphan Receptor gamma (RORg) (AID 2283011)
# human RAR-related Orphan Receptor gamma (RORg), RORC (gene 6097), sequence (P51449 whole entry, looked up, the tested form may be a part): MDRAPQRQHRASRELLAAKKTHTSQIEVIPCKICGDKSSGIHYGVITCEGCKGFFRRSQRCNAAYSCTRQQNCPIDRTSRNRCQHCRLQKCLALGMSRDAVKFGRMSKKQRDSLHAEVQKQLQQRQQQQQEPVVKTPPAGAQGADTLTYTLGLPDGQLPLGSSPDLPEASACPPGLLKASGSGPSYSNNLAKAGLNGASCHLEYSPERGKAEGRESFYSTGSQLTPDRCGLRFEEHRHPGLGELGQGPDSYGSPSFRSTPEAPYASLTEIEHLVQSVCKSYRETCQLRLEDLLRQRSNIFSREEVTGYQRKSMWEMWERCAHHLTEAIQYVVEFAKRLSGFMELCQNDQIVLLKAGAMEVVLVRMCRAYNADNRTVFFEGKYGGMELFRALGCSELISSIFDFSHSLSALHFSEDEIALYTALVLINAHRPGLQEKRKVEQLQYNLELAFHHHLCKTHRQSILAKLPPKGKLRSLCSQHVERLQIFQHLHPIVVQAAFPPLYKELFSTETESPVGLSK
# In short: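 Reporter transcripts from a transfected RORg-GAL4 chimera in HepG2 cells were quantified 24 h after dosing by RT-PCR, 6-FAM labelling, HpaI digestion and capillary electrophoresis; increases over DMSO baseline were fitted.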
# [4] = molecular target: Retinoic acid receptor RXR-alpha (Homo sapiens) (UniProt P19793); experiment: ATG_RXRa_TRANS: Attagene TRANS-FACTORIAL HepG2 Assay for human Retinoid X Receptor alpha (RXRa) (AID 2283012)
# Retinoic acid receptor RXR-alpha (Homo sapiens), sequence (P19793 whole entry, looked up, the tested form may be a part): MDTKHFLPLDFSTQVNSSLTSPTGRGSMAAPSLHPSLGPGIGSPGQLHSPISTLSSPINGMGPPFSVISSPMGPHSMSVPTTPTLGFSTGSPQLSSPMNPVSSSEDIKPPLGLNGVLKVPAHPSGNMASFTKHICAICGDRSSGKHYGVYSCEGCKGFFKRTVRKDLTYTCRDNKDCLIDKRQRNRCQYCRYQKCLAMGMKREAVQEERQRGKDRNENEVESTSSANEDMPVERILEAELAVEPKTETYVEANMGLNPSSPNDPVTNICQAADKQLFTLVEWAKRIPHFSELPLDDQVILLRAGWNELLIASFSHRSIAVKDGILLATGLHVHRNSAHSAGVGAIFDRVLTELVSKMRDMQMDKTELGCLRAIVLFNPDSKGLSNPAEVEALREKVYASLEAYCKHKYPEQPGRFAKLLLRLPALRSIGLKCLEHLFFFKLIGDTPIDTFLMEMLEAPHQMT
# In short: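 Cells (HepG2) carried transiently transfected GAL4-responsive reporter units. Following a 24 h chemical incubation, reporter mRNA induction was read via RT-PCR fragment analysis; DMSO served as negative control and baseline.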
# [5] = molecular target: human Retinoid X Receptor beta (RXRb), RXRB (gene 6257) (UniProt P28702); experiment: ATG_RXRb_TRANS: Attagene TRANS-FACTORIAL HepG2 Assay for human Retinoid X Receptor beta (RXRb) (AID 2283013)
# human Retinoid X Receptor beta (RXRb), RXRB (gene 6257), sequence (P28702 whole entry, looked up): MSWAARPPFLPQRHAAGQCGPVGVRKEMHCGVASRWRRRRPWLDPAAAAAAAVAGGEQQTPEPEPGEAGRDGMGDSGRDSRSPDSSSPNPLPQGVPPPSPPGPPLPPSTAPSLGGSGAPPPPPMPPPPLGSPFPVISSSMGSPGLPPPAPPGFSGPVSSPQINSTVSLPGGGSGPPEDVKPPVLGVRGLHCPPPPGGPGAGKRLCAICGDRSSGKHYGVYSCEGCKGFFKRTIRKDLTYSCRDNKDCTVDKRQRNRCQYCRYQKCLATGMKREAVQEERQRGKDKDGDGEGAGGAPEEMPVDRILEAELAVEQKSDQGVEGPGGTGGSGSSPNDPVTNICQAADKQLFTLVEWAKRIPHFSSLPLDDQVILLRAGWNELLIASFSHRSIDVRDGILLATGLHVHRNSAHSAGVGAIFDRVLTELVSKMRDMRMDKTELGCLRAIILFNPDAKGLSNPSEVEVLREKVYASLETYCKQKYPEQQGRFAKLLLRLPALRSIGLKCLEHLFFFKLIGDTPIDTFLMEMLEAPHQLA
# In short: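 Multiplexed TRANS reporter assay in HepG2; 24 h dosing; reporter mRNA by RT-PCR/CE fluorescence; gain-of-signal relative to DMSO.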
# [6] = molecular target: human Thyroid Receptor alpha (THRa1), THRA (gene 7067) (UniProt P10827); experiment: ATG_THRa1_TRANS: Attagene TRANS-FACTORIAL HepG2 Assay for human Thyroid Receptor alpha (THRa1) (AID 2283014)
# human Thyroid Receptor alpha (THRa1), THRA (gene 7067), sequence (P10827 whole entry, looked up, the tested form may be a part): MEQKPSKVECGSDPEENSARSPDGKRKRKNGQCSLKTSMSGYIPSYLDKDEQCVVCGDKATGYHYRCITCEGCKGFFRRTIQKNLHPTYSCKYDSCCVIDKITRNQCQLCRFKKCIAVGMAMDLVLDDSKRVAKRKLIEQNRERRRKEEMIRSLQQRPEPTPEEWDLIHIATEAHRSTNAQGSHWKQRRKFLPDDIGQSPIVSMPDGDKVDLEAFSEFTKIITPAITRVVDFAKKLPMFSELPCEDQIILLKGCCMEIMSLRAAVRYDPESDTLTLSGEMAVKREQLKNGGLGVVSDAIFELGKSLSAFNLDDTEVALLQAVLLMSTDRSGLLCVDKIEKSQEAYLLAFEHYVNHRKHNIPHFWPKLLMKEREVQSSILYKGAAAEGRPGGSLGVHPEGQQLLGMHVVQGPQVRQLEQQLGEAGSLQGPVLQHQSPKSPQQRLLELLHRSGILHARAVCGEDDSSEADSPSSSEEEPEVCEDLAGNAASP
# In short: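 Transcripts from GAL4-UAS-driven reporters, measured after 24 h compound exposure by RT-PCR plus capillary electrophoresis of 6-FAM-labeled fragments, were fitted for gain of signal relative to DMSO. Cells: transiently transfected HepG2 expressing NR-Gal4 chimeras.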
# [7] = molecular target: Nuclear receptor subfamily 1 group I member 2 (Homo sapiens) (UniProt O75469); experiment: ATG_PXR_TRANS: Attagene TRANS-FACTORIAL HepG2 Assay for human Pregnane X Receptor (PXR) (AID 2283008)
# Nuclear receptor subfamily 1 group I member 2 (Homo sapiens), sequence (O75469 whole entry, looked up, the tested form may be a part): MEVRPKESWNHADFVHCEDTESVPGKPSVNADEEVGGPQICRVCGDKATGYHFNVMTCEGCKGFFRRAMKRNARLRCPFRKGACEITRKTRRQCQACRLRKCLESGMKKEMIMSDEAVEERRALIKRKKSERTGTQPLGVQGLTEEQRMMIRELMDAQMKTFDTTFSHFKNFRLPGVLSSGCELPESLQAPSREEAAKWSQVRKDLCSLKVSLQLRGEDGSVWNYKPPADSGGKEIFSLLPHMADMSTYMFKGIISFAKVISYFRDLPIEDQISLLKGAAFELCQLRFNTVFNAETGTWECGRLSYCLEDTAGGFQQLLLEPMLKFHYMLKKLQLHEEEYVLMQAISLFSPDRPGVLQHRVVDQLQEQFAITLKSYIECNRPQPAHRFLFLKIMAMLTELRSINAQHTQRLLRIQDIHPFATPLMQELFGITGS
# In short: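 Read-out is fluorescence of labelled reporter cDNA fragments separated by capillary electrophoresis after RT-PCR and HpaI digestion. Source: HepG2 cells carrying PXR-GAL4/UAS reporter constructs, treated 24 h; activity fitted upward relative to DMSO.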
# [8] = molecular target: human Retinoic Acid Receptor beta (RARb), RARB (gene 5915) (UniProt P10826); experiment: ATG_RARb_TRANS: Attagene TRANS-FACTORIAL HepG2 Assay for human Retinoic Acid Receptor beta (AID 2283004)
# human Retinoic Acid Receptor beta (RARb), RARB (gene 5915), sequence (P10826 whole entry, looked up, the tested form may be a part): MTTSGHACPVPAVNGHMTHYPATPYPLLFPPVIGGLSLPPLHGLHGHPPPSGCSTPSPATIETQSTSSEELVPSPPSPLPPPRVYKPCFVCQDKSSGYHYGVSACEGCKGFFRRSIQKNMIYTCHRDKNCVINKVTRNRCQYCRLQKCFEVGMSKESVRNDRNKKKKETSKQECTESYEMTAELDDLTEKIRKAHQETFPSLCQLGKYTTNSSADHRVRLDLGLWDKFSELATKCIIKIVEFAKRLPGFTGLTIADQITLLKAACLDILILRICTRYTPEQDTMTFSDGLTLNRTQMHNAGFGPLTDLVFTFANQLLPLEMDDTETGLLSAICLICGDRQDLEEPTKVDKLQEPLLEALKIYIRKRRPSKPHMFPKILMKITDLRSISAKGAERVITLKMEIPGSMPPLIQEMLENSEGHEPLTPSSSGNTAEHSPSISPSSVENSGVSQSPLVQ
# In short: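 Induction of reporter mRNA from a chimeric RARb-Gal4 construct was measured by RT-PCR, FAM labelling, HpaI digestion and capillary electrophoresis. Measurements followed 24 h compound treatment of transiently transfected human HepG2 liver cells, with DMSO as baseline.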
# [9] = molecular target: Retinoic acid receptor alpha (Homo sapiens) (UniProt P10276); experiment: ATG_RARa_TRANS: Attagene TRANS-FACTORIAL HepG2 Assay for human Retinoic Acid Receptor alpha (RARa) (AID 2283005)
# Retinoic acid receptor alpha (Homo sapiens), sequence (P10276 whole entry, looked up, the tested form may be a part): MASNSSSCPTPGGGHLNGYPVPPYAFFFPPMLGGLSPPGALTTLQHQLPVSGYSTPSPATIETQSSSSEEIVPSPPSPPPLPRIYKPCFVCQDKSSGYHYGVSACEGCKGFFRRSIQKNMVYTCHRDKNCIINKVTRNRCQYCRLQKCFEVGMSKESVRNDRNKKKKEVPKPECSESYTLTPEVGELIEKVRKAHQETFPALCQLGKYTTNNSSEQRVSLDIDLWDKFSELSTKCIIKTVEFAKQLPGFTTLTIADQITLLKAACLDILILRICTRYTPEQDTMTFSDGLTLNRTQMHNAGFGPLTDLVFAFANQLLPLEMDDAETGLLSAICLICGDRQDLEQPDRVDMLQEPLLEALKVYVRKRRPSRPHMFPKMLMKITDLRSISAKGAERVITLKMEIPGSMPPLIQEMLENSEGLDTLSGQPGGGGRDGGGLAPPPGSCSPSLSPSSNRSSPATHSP
# In short: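 Reporter transcripts, measured by RT-PCR with fluorescent labeling and capillary electrophoresis after 24 h dosing, reflect activity of an exogenous human RARa–GAL4 fusion in transiently transfected HepG2. Fitted for increase relative to DMSO.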
# [10] = molecular target: human RAR-related Orphan Receptor beta (RORb), RORB (gene 6096) (UniProt Q92753); experiment: ATG_RORb_TRANS: Attagene TRANS-FACTORIAL HepG2 Assay for human RAR-related Orphan Receptor beta (RORb) (AID 2283010)
# human RAR-related Orphan Receptor beta (RORb), RORB (gene 6096), sequence (Q92753 whole entry, looked up, the tested form may be a part): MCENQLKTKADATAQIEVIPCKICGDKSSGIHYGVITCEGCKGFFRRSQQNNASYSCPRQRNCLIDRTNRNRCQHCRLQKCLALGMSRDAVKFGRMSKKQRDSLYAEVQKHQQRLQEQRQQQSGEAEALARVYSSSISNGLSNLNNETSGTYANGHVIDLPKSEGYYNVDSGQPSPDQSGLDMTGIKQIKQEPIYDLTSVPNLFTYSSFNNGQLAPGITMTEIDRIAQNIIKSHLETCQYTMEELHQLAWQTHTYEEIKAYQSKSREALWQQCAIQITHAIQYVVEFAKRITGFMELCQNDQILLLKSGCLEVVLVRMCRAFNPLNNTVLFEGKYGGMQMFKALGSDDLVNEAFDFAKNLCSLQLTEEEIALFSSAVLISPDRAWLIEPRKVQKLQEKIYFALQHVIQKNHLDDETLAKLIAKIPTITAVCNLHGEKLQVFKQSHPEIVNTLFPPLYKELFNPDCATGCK
# In short: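 In this TRANS-format test, human HepG2 cells express chimeric NR-Gal4 fusion proteins driving GAL4-UAS reporters. After 24 h dosing, reporter transcripts are measured by fluorescent RT-PCR/capillary electrophoresis, with DMSO as negative control.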
# [11] = read-out: Intercellular Adhesion Molecule 1 (ICAM1), ICAM1 (gene 3383); experiment: BSK_3C_ICAM1: BioMAP Diversity Plus: 3C Assay for Intercellular Adhesion Molecule 1 (ICAM1) Biomarker Activity (AID 2283003; active = hit-call score of the fitted dose curve at least 0.9, where 1 is the maximum; inactive = score below 0.9); conditions: primary human endothelial cells (HUVEC); actives raise or lower the signal
# In short: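 Human vascular endothelial primary cells, 3C conditions, 24 h treatment. ICAM-1 by ELISA.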
# [12] = BSK_3C_Proliferation: Cell Proliferation Assessment in the BioMAP Diversity Plus: 3C Assay (AID 2283006; active = hit-call score of the fitted dose curve at least 0.9, where 1 is the maximum; inactive = score below 0.9;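 for AC50: potency may reflect either rise or fall in cell number versus DMSO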); conditions: primary human endothelial cells (HUVEC)
# In short: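 Proliferation of human vascular endothelial primary cells after 48 h dosing, quantified as SRB-stained protein at 560 nm relative to DMSO.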
# [13] = molecular target: human Retinoic Acid Receptor gamma (RARg), RARG (gene 5916) (UniProt P13631); experiment: ATG_RARg_TRANS: Attagene TRANS-FACTORIAL HepG2 Assay for human Retinoic Acid Receptor gamma (RARg) (AID 2283009)
# In short: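 HepG2, RARg-GAL4 TRANS system, 24 h exposure; reporter mRNA by RT-PCR + CE fluorescence; increase over DMSO.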
# [14] = read-out: E-selectin (Homo sapiens) (UniProt P16581); experiment: BSK_3C_Eselectin: BioMAP Diversity Plus: 3C Assay for Eselectin Biomarker Activity (AID 2283015; active = hit-call score of the fitted dose curve at least 0.9, where 1 is the maximum; inactive = score below 0.9;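 for outcome: cell surface E-selectin protein quantified by ELISA 24 h after dosing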); conditions: primary human endothelial cells (HUVEC); actives raise or lower the signal
# In short: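 E-selectin ELISA readout, fitted bidirectionally relative to DMSO, taken 24 h post-dosing in HUVEC cultures of the 3C system. Overt cytotoxicity tracked with sulforhodamine B staining of parallel wells.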
# [15] = read-out: Interleukin-1 alpha (IL1a), IL1A (gene 3552); experiment: BSK_BE3C_IL1a: BioMAP Diversity Plus: BE3C Assay for Interleukin-1 alpha (IL1a) Biomarker Activity (AID 2283016; active = hit-call score of the fitted dose curve at least 0.9, where 1 is the maximum; inactive = score below 0.9); conditions: primary human bronchial epithelial cells; actives raise or lower the signal
# In short: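 Cultures of primary human bronchial epithelial cells receive test chemical. After 24 h, IL-1a is quantified by ELISA, while parallel wells are fixed in TCA and SRB-stained for total protein. Changes in either direction are fitted relative to DMSO.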
# [16] = read-out: Monocyte Chemoattractant Protein-1 (MCP1), CCL2 (gene 6347); experiment: BSK_3C_MCP1: BioMAP Diversity Plus: 3C Assay for Monocyte Chemoattractant Protein-1 (MCP1) Biomarker Activity (AID 2283017; active = hit-call score of the fitted dose curve at least 0.9, where 1 is the maximum; inactive = score below 0.9); conditions: primary human endothelial cells (HUVEC); actives raise or lower the signal
# In short: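 MCP-1 was measured by ELISA 24 h after dosing in primary HUVEC 3C cultures and fitted in both directions relative to DMSO; cytotoxicity was checked by SRB total-protein staining in parallel wells.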
# [17] = read-out: Monocyte Chemoattractant Protein-1 (MCP1), CCL2 (gene 6347); experiment: BSK_4H_MCP1: BioMAP Diversity Plus: 4H Assay for Monocyte Chemoattractant Protein-1 (MCP1) Biomarker Activity (AID 2283018; active = hit-call score of the fitted dose curve at least 0.9, where 1 is the maximum; inactive = score below 0.9); conditions: primary human endothelial cells (HUVEC); actives raise or lower the signal
# In short: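 Readout: MCP-1 ELISA on compound-treated HUVEC, sampled 24 h post-dosing. Baseline and negative control DMSO; bidirectional fit. Overt toxicity checked alongside by sulforhodamine B protein staining at time of biomarker measurement.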
# [18] = read-out: Human Leukocyte Antigen - DR isotype (HLADR), HLA-DRA (gene 3122); experiment: BSK_3C_HLADR: BioMAP Diversity Plus: 3C Assay for Human Leukocyte Antigen - DR isotype (HLADR) Biomarker Activity (AID 2283019; active = hit-call score of the fitted dose curve at least 0.9, where 1 is the maximum; inactive = score below 0.9;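 for outcome: ELISA of cell-surface HLA-DR on HUVEC 24 h after dosing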); conditions: primary human endothelial cells (HUVEC); actives raise or lower the signal
# In short: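 Bidirectional fitting against DMSO was applied to the HLA-DR ELISA signal from human umbilical vein endothelial cells, 24 h post-dose. Cytotoxicity came from parallel SRB total-protein staining; 3C proliferation was counted by SRB at 48 h.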
# [19] = read-out: Interleukin-8 (IL8), CXCL8 (gene 3576); experiment: BSK_3C_IL8: BioMAP Diversity Plus: 3C Assay for Interleukin-8 (IL8) Biomarker Activity (AID 2283020; active = hit-call score of the fitted dose curve at least 0.9, where 1 is the maximum; inactive = score below 0.9); conditions: primary human endothelial cells (HUVEC); actives raise or lower the signal
# In short: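 Human vascular endothelial cells (umbilical vein) in the 3C system; IL-8 level detected by ELISA at 24 h post-dose, with DMSO as baseline.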
structure (smiles),measurement,setting,value
c1ccc(CCCc2ccncc2)cc1,outcome,[1],inactive
same,AC50,[2],13.9 µM (active)
same,outcome,[3],inactive
same,outcome,[4],inactive
same,outcome,[5],inactive
same,outcome,[6],inactive
CC1(C)O[C@@H]2C[C@H]3[C@@H]4C[C@H](F)C5=CC(=O)C=C[C@]5(C)[C@@]4(F)[C@@H](O)C[C@]3(C)[C@]2(C(=O)CO)O1,outcome,[1],inactive
same,outcome,[7],inactive
same,outcome,[4],inactive
same,outcome,[5],inactive
same,outcome,[6],inactive
Cc1c(C)c([N+](=O)[O-])c(C(C)(C)C)c([N+](=O)[O-])c1C,outcome,[8],inactive
same,outcome,[9],inactive
same,outcome,[2],inactive
same,AC50,[7],2 µM (active)
same,outcome,[10],inactive
same,outcome,[3],inactive
same,AC50,[4],12.7 µM (active)
same,AC50,[5],1.7 µM (active)
CC(=O)OCCC1CCCCC1,outcome,[1],inactive
same,outcome,[2],inactive
same,outcome,[6],inactive
C=CCOc1c(Br)cc(Br)cc1Br,AC50,[11],28.7 µM (active)
same,outcome,[8],inactive
same,outcome,[9],inactive
same,AC50,[12],25.8 µM (active)
same,outcome,[2],inactive
same,AC50,[7],27.4 µM (active)
same,outcome,[13],inactive
same,outcome,[10],inactive
same,outcome,[3],inactive
same,AC50,[4],56.2 µM (active)
same,AC50,[5],6.51 µM (active)
same,outcome,[6],inactive
same,AC50,[14],20 µM (active)
same,AC50,[15],20 µM (active)
same,AC50,[16],20 µM (active)
same,AC50,[17],20 µM (active)
same,AC50,[18],24.8 µM (active)
same,outcome,[19],inactive
Cc1ccc(OC(=O)CC(C)C)cc1,outcome,[1],inactive
same,outcome,[3],inactive
same,outcome,[4],inactive
same,outcome,[5],inactive
same,outcome,[6],inactive
CC(=O)C=CC1C(C)=CCC(C)C1(C)C (centres undefined),outcome,[1],inactive
same,outcome,[2],inactive
same,outcome,[4],inactive
same,AC50,[5],68.5 µM (active)
same,outcome,[6],inactive
CCCCCCCC(C)=O,outcome,[1],inactive
same,outcome,[7],inactive
same,outcome,[3],inactive
same,outcome,[5],inactive
same,outcome,[6],inactive
CC(=O)Nc1ccc2c(c1)Cc1cc(NC(C)=O)ccc1-2,outcome,[1],inactive
same,outcome,[5],inactive
same,outcome,[6],inactive
COc1ccc(C(Cl)=C(c2ccc(OC)cc2)c2ccc(OC)cc2)cc1,outcome,[8],inactive
same,outcome,[9],inactive
same,AC50,[7],3.67 µM (active)
same,outcome,[13],inactive
same,outcome,[3],inactive
same,outcome,[4],inactive
OCCc1ccncc1,outcome,[8],inactive
same,outcome,[9],inactive
same,outcome,[2],inactive
same,outcome,[10],inactive
same,outcome,[6],inactive
CC1OC1C1CCC2(C)OC2C1 (centres undefined),outcome,[11],inactive
same,outcome,[9],inactive
same,outcome,[12],inactive
same,AC50,[7],23.4 µM (active)
same,outcome,[10],inactive
same,outcome,[4],inactive
same,outcome,[14],inactive
same,outcome,[15],inactive
same,outcome,[16],inactive
same,outcome,[17],inactive
same,outcome,[18],inactive
same,outcome,[19],inactive
CCCCCCCCCCCCCOP(=O)(O)O,outcome,[1],inactive
same,AC50,[2],16.4 µM (active)
same,outcome,[3],inactive
CCCOCCOCCOCCO,outcome,[1],inactive
same,outcome,[7],inactive
same,outcome,[3],inactive
same,outcome,[5],inactive
CCOCC(=O)O,outcome,[1],inactive
same,outcome,[7],inactive
same,outcome,[3],inactive
same,outcome,[4],inactive
same,outcome,[5],inactive
same,outcome,[6],inactive
